From PubChem
HCV inh: inhibitors of hepatitis C virus infection | Potency, µM (doses to about 41.8 µM), usual class: inhibitors | AID 651820 | Huh7.5.1 HCVcc-Cre infection, luciferase reporter, 44 h | 340,000 tested, 3.4% active
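1,000 cells/well; 4 h culture; + compound; + HCVcc-Cre (~0.5 moi); 44 h; luciferase substrate, RT 15 min; read 15 sec.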
HCMV antiviral: human cytomegalovirus inhibition; HFF cells, HCMV-luciferase reporter, 72 h; hits give low values; activity change, negative = inhibition, % at 57.5 µM; AID 1259415; 410,000 tested, 4.5% active; in the data active = activity change below about -60%; inconclusive = no clear call, values can overlap the other calls; inactive = above about -39%
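Inhibition of viral replication was scored as loss of reporter luminescence in HFFs infected with HCMV-luciferase (MOI 1 PFU/cell) for 72 h; compounds tested at 2 doses, normalized to buffer and Salinomycin controls.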
SARS PLP yeast: SARS-CoV PLP inhibition in yeast. S. cerevisiae expressing SARS-CoV PLpro, growth rescue. Potency, µM (titrated, usually from 32.9 µM), actives largely listed as activators. 330,000 tested, 0.19% active; calls by dose curve; also: nearly all actives have a fitted effect of over 55% in size
Pf growth 96h: P. falciparum growth inhibition at 96 hours; Potency, µM (top dose mostly 28.7 µM), hits mostly inhibitors; AID 504834; 320,000 tested, 6.9% active; P. falciparum luciferase reporter growth, 96 h
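Luminescence readout: decreased luciferase signal marks inhibited growth of reporter-expressing P. falciparum in infected red cells (2% hematocrit, 0.05% parasitemia final), exposed to compound two generations (96 h, 37 C, 5% CO2).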
Sm TGR block: blocks Schistosoma mansoni thioredoxin glutathione reductase | Q962Y6 | purified TGR, DTNB reduction, TNB absorbance 405 nm | Potency, µM (titrated, usually from 114 µM), most hits filed as inhibitors | 360,000 tested, 3% active | AID 485364; also: nearly all actives have a fitted effect of over 60% in size
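TGR 20 nM + NADPH 100 uM (dispensed conc.), cpd preinc 15 min RT; start with NADPH (500 uM addition) then DTNB (15 mM addition). Kinetic TNB absorbance, 405 nm filter. Four-parameter Hill fit across titration.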
Pf growth 48h: P. falciparum growth inhibition at 48 hours (one generation); AID 504832; Potency, µM (doses to about 28.7 µM), hits mostly inhibitors; P. falciparum luciferase growth in erythrocytes, 48 h; 310,000 tested, 5.9% active
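Firefly luciferase activity from engineered P. falciparum reports growth; inhibitors lower the luminescent signal. Cultures contained 2% hematocrit erythrocytes at 0.1% final parasitemia.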
Hits are given with their value; . = inactive; ? = inconclusive; / = no result given; ! = not active in a repeat; [ ] = remark or other dose. Compounds with a hit are over-represented: about 15% of the library has one in this group of screens. Unless noted, calls follow the shape of the dose curve; as a rule, active = well fitted curve in the direction sought with a large enough effect; inconclusive = small, poorly fitted or top-dose-only effect, or another doubt; inactive = no such curve, though single readings can be large; an effect the other way counts as inactive or inconclusive.

SMILES	HCV inh	HCMV antiviral	SARS PLP yeast	Pf growth 96h	Sm TGR block	Pf growth 48h
CC(C)(C)OC(=O)C[C@H]1C/C=C\C[C@@H](CC(=O)NCCO)C(=O)N[C@H](Cc2ccccc2)COC1=O	.	-60.8	.	/	/	/
CC(C)(C)C1=C(C#N)C(c2cc3c(cc2Br)OCO3)C(C#N)=C(N)O1 (stereo not drawn)	.	.	.	.	2.8µM	.
CC(C(=O)Nc1ccccc1-c1ccccc1)N1CCN(C(=O)c2ccccc2)CC1 (stereo not drawn)	.	?	.	?	.	?
O=C(O)c1ccc(Nc2nc3ccc(Cl)cc3[nH]2)cc1	2.8µM	.	.	.	.	.
COC(=O)c1ccc([C@@H]2Nc3c(OC)ccc(C)c3[C@@H]3C=CC[C@@H]32)cc1	/	.	/	/	3.2µM	/
Cc1cc(C)c2oc(=O)cc(CN3CCCCC3)c2c1	.	.	.	?	.	?
CCOC(=O)N1CCc2c(sc(NCc3ccc(OC)c(OC)c3OC)c2C(=O)Nc2ccc(OC)cc2OC)C1	/	-80	/	/	.	/
COc1ccc(C2=Nc3ccc(C)cc3C(c3ccccc3)N2CC(=O)NN)cc1 (stereo not drawn)	.	.	.	1.85µM	/	.
COc1ccccc1/C=C1/C(=N/O)C2CCN1CC2	.	.	.	.	.	12µM
COc1ccccc1N1CCN(C(c2cccs2)c2nnnn2C2CCCC2)CC1 (stereo not drawn)	?	.	.	.	.	13.1µM
COc1ccc(CNCc2c(C(=O)O)c(C)n(Cc3ccccc3C)c2C)c(OC)c1	/	.	/	/	.	/
Cc1ccc2nc(N(CCCN(C)C)C(=O)c3sc4ccccc4c3Cl)sc2c1	?	-77.8	.	.	?	.
CC1Cc2c([nH]c3ccccc23)C(=O)N1 (stereo not drawn)	?	.	.	9.3µM	.	.
O=C(c1ccccc1-c1ncc[nH]1)N1CCc2c([nH]c3ccccc23)C1c1ccccn1 (stereo not drawn)	.	.	.	.	.	12µM
O=C(NCC1OCCc2ccccc21)c1ccc(NC(=O)c2ccc(Cl)cc2)cc1 (stereo not drawn)	4.5µM	-82	.	.	.	?
O/N=C/c1cc(Cl)ccc1OCc1ccccc1Cl	.	.	.	.	.	.
O=C1N[C@@H](Cc2ccccc2)COC(=O)[C@@H](Cc2ccc(F)cc2)C/C=C\C[C@@H]1CC(=O)N(CCO)Cc1ccccc1	?	-96.5	.	/	/	/
O=C(c1ccc([N+](=O)[O-])s1)N1CCN(c2ncccn2)CC1	/	.	/	/	/	/
COc1cccc(Nc2nc(-c3ccccc3O)nc3ccccc23)c1	?	.	.	.	.	/
O=C(CNC(=O)c1ccccc1F)N/N=C/c1ccc2c(c1)OCO2	.	.	.	.	.	.
CCOC(=O)N1CCN(C(=O)/C(=C/c2ccc(F)cc2)NC(=O)c2ccccc2)CC1	.	.	.	3.3µM	.	.
CCOC(=O)CSC(=S)NC(=O)c1ccc(OC)cc1	.	-86.9	.	.	8.91µM	.
CCN1CCN(S(=O)(=O)c2ccc3ccccc3c2)CC1	.	.	.	.	.	/
CCCc1ccc2oc(C(=O)N3CCN(C4CCS(=O)(=O)C4)CC3)c(C)c2c1 (stereo not drawn)	.	.	.	?	.	.
CC1CCCCC1NC(=O)CN1CCC(O)(c2ccc(F)cc2)CC1 (stereo not drawn)	.	.	.	.	.	.
SMILES	HCV inh	HCMV antiviral	SARS PLP yeast	Pf growth 96h	Sm TGR block	Pf growth 48h
COC(=O)N1C(=O)[C@](Cc2ccccc2)(c2ccccc2)N1C(=O)OC	.	.	.	.	3.5µM	.
COC(=O)C(c1ccccc1)C(C(=O)OC)c1ccccc1 (stereo not drawn)	.	.	.	.	.	.
O=C1C(Cc2ccccc2)Nc2ncnc(N3CCCCC3)c2N1Cc1ccc(Cl)cc1 (stereo not drawn)	.	/	.	11.7µM	?	11.7µM
N#Cc1ccc(-c2cccnc2)nc1SCC(=O)Nc1sc2c(c1C#N)CCC2	?	.	.	1.5µM	.	?
S=C(NCc1ccco1)N/N=C/c1cccnc1	.	-68	.	?	.	.
CCOC(=O)N1CCN(C(=O)COC(=O)C2CCN(S(=O)(=O)c3ccc(C)c(C)c3)CC2)CC1	.	?	.	.	.	.
CC(=O)NC(C)(c1ccccc1)c1nc(-c2cc(F)cc(F)c2)cs1 (stereo not drawn)	/	.	/	/	/	/
Cc1cc(N/C=C/C(=O)c2cccs2)ccc1F	.	-101.2	.	.	.	.
CCOC(=O)N1CCN(C(=O)C2CCC(=O)N(Cc3ccccc3OC)C2)CC1 (stereo not drawn)	/	.	/	/	/	/
O=C(NCc1ccccc1)c1cc2sccc2n1Cc1ccc(F)cc1	/	.	/	/	.	/
Fc1ccc(-c2cc(C(F)(F)F)nc(NCC3CCCO3)n2)cc1 (stereo not drawn)	10µM	.	.	?	.	?
CN(C)CCCN(C(=O)c1ccc(S(=O)(=O)N2CCCCCC2)cc1)c1nc2c(F)cc(F)cc2s1	.	.	.	.	.	?
COc1ccc(Cl)cc1NC(=O)c1c(C(=O)Nc2cccc(C)c2C)sc2nc(C)cc(=O)n12	/	.	/	/	.	/
O=C(O)c1ccc(N2C(=O)CC(N3CCC(c4nc5ccccc5[nH]4)CC3)C2=O)cc1 (stereo not drawn)	.	.	.	.	22µM	?
C[C@H](CO)N1C[C@H](C)[C@@H](CN(C)Cc2ccc(Cl)c(Cl)c2)Oc2c(NS(=O)(=O)c3cccs3)cccc2C1=O	.	.	.	/	/	/
O=C(CSc1nn(-c2ccc(Cl)cc2)c(=S)s1)N1CCN(C(=O)c2ccco2)CC1	.	.	.	.	.	4.7µM
Cc1nn(C)c(C)c1CN(C)C(=O)c1nn2c(c1Br)NC(c1cccs1)CC2C(F)(F)F (stereo not drawn)	.	.	.	9.28µM	.	?
Cc1cc(C)c2cc(C#N)c(NCCNC(=O)c3ccncc3)nc2c1	/	.	/	/	/	/
O=C(CSC1=NS(=O)(=O)c2cc(F)ccc2N1)NCc1ccccc1Cl	.	.	.	.	.	.
COc1ccc(S(=O)(=O)N2CCCCCC2)cc1NC(=O)Cc1ccccc1	.	.	.	.	.	?
CN(C(=O)c1cccc(NC(=O)Cc2ccc([N+](=O)[O-])cc2)c1)C1CCCCC1	3.16µM	?	.	/	/	/
c1ccc(Nc2nc(-c3ccccc3)nc3ccccc23)cc1	14.1µM	.	.	.	.	.
Fc1cccc(C2CCCCN2Cc2nc(C3CC3)no2)c1 (stereo not drawn)	.	.	.	?	.	.
N#C/C(=C\c1cc2ccccc2nc1N1CCOCC1)C(=O)Nc1ccc(N2CCOCC2)cc1	.	?	.	.	.	.
O=C1CSC(c2ccc([N+](=O)[O-])cc2)N1CCN1CCCCC1 (stereo not drawn)	.	.	.	?	.	.
CC(C)(C)c1ccc(-c2noc(CCC(=O)NCc3ccco3)n2)cc1	?	-81	.	.	.	.
CCN(C[C@H]1N[C@@](Cc2ccccc2)(C(=O)OC)[C@H]2C(=O)N(C)C(=O)[C@@H]12)S(=O)(=O)c1ccc(C(F)(F)F)cc1	?	.	.	/	/	/
Cc1cc2c(cc(C(=O)OC(C(=O)NCC3CCCO3)C(C)C)n2C)o1 (stereo not drawn)	?	?	.	?	.	.
